Assay outcomes (PubChem BioAssay)
An excerpt weighted towards active compounds, which were near 12% of everything screened.
Pf growth 96h: Primary qHTS for delayed death inhibitors of the malarial parasite plastid, 96 hour incubation; P. falciparum luciferase reporter growth, 96 h; Potency, µM (highest dose often 28.7 µM), hits mostly inhibitors; hit rate 6.9% among 320,000
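Infected RBCs, 2% Hct / 0.05% parasitemia final; luciferase-reporter P. falciparum; cpd 96 h, 37 C, 5% CO2; luciferase detection reagent; luminescence.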
Sm TGR block: qHTS Assay for the Inhibitors of Schistosoma Mansoni Peroxiredoxins | Schistosoma mansoni thioredoxin glutathione reductase (TGR), Q962Y6 | Potency, µM (highest dose often 114 µM), hits mostly inhibitors | hit rate 3% among 360,000 | purified TGR, DTNB reduction, TNB absorbance 405 nm; also: nearly all actives have a fitted effect of over 60% in size
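Kinetic colorimetric format: TGR-catalysed, NADPH-driven DTNB reduction monitored via TNB absorbance. Enzyme dispensed at 20 nM; compound exposure 15 min at room temperature before reaction start.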
Pf growth 48h: Primary qHTS for delayed death inhibitors of the malarial parasite plastid, 48 hour incubation; Potency, µM (highest dose often 28.7 µM), usual class: inhibitors; hit rate 5.9% among 310,000; P. falciparum luciferase growth in erythrocytes, 48 h; AID 504832, 2011
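First compound was added to culture medium, then infected red cells at 0.1% parasitemia and 2% hematocrit (final). After incubation at 37 C under 5% CO2, luciferase detection reagent was dispensed and light output recorded.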
SARS PLP yeast: qHTS of Yeast-based Assay for SARS-CoV PLP | S. cerevisiae expressing SARS-CoV PLpro, growth rescue | Potency, µM (series often up to 32.9 µM), usual class: activators | hit rate 0.19% among 330,000; calls by dose curve; also: nearly all actives have a fitted effect of over 55% in size
Large screens that a line does not name were inactive. Unless noted, calls follow the shape of the dose curve; as a rule, active = well fitted curve in the direction sought with a large enough effect; inconclusive = small, poorly fitted or top-dose-only effect, or another doubt; inactive = no such curve, though single readings can be large; an effect the other way counts as inactive or inconclusive.

O=C(CCC(=O)Nc1ccccc1Cl)NNC(=O)C1CCCCC1	none (no result: Pf growth 96h, Sm TGR block, Pf growth 48h)
CCOC(=O)N1CCN(CC(=O)Nc2ccc([N+](=O)[O-])cc2C(=O)Nc2ccccc2F)CC1	Pf growth 96h inconclusive, Pf growth 48h 12µM
COc1ccc(C)cc1NC(=O)C1CCCN1S(=O)(=O)c1ccccc1F (stereo unspecified)	Pf growth 48h inconclusive
O=C(Nc1cc(Sc2ccccn2)cc([N+](=O)[O-])c1)c1ccc([N+](=O)[O-])cc1	Pf growth 96h 3.3µM, Pf growth 48h 13µM
CCOc1ccc(-n2nc(CO)c(C(=O)NCc3cccs3)n2)cc1	none (no result: Pf growth 96h, Pf growth 48h, SARS PLP yeast)
O=C(O)CC1NC(=O)N(c2ccccc2)C1=O (stereo unspecified)	Pf growth 96h 2.62µM
NS(=O)(=O)c1ccc(N/N=C/c2cn(-c3ccccc3)nc2-c2ccccc2)c([N+](=O)[O-])c1	Pf growth 96h inconclusive, Pf growth 48h 4.1µM
c1ccc2[nH]c(CCCc3nc4ccccc4[nH]3)nc2c1	Pf growth 96h 13µM, Pf growth 48h inconclusive
COc1ccc(C2NC3=C(CCCC3)C(C#N)(C#N)C2(C#N)C#N)cc1 (stereo unspecified)	Pf growth 96h inconclusive, Sm TGR block 1.8µM, Pf growth 48h inconclusive
Cc1ccc(S(=O)(=O)c2cnc(SCC(=O)Nc3ccccc3C(F)(F)F)[nH]c2=O)cc1C	none (no result: Pf growth 96h, Pf growth 48h, SARS PLP yeast)
CC(C)(C)C(=O)NC1CCN(CC(=O)Nc2ccc3c(c2)OCO3)CC1	none
COc1ccccc1Nc1nc(NCC2CCCO2)c2ccccc2n1 (stereo unspecified)	Pf growth 96h 1µM, Pf growth 48h inconclusive
Cc1c(C)c2c(cc(C)c3c(-c4ccc(Br)cc4)coc32)oc1=O	none (no result: Pf growth 96h, Pf growth 48h, SARS PLP yeast)
O=C1N(c2ccccc2)c2ccccc2C1(O)C(F)(F)F (stereo unspecified)	none
Cc1oc(CSCC2CCCO2)cc1C(=O)O (stereo unspecified)	none (no result: Pf growth 96h)
Nc1nnnn1/N=C/c1ccccc1	none
COC(=O)c1ccc(NC(=O)CSc2nnc(-c3cccnc3)o2)cc1	none
C#CCN1C(C)=C(C(=O)OC)C(c2cccc([N+](=O)[O-])c2)C(C(=O)OCC)=C1C (stereo unspecified)	Pf growth 96h inconclusive, Pf growth 48h 13.1µM (no result: SARS PLP yeast)
CC(C)(C)N(NC(=O)Nc1ccc(F)cc1)C(=O)c1ccccc1	Pf growth 96h inconclusive
CCC1CCCCN1CCCNC(=O)c1ccc2c(c1)N(Cc1cccc(Cl)c1)C(=O)c1ccccc1S2(=O)=O (stereo unspecified)	none (no result: Pf growth 96h, Pf growth 48h, SARS PLP yeast)
CNc1oc(C)nc1S(=O)(=O)c1ccc(C)cc1	none
Cc1ccc(-n2c(=O)c3oc4ccccc4c3n(CC(=O)Nc3ccccc3)c2=O)cc1C	none (no result: Pf growth 96h, Pf growth 48h, SARS PLP yeast)
COc1cc2c(cc1OC)CN(C(=O)/C=C/c1cc(OC)c(OC)c(OC)c1)CC2	Pf growth 96h 4.65µM, Pf growth 48h 2.62µM
Cc1ccc(CN2CCN(Cc3ccncc3)CC2CCO)o1 (stereo unspecified)	Pf growth 96h inconclusive, Sm TGR block 20µM
CN(C)C(=O)c1ccc(-c2nnc(NCc3ccccc3)c3ccccc23)cc1	Pf growth 96h 2.9µM, Pf growth 48h 13µM, SARS PLP yeast inconclusive
Cc1cccc(N(Cc2ccccc2)C(=O)C2CCN(C(=O)c3ccccc3C)CC2)c1	Pf growth 96h 10µM, Pf growth 48h 12µM
Cc1ccc(N(Cc2ccccc2)C(=O)c2cc(S(=O)(=O)N3CCOCC3)ccc2C)cc1	Pf growth 96h inconclusive, Pf growth 48h 10µM
COc1ccc(C(=O)CC(Nc2ccc([N+](=O)[O-])cc2)c2ccc(Cl)cc2)cc1 (stereo unspecified)	Pf growth 96h 9.3µM, Pf growth 48h 3.3µM
O=C(CSc1nnc(-c2cccs2)n1CC1CCCO1)N1CCCC1 (stereo unspecified)	none (no result: Sm TGR block)
O=C(Nc1ccc(-c2nc3ccccc3o2)cc1)c1ccc(N2C(=O)C3C4C=CC(C4)C3C2=O)cc1 (stereo unspecified)	Pf growth 96h 1.9µM (no result: Pf growth 48h)
COc1cc(C(CC(=O)N2CCN(c3ccccc3)CC2)c2c(OC)cc(OC)c3ccc(=O)oc23)cc(OC)c1OC (stereo unspecified)	Pf growth 96h 4.65µM, Pf growth 48h 5.86µM
Cc1ccc(C(=O)Nc2ccc(S(=O)(=O)N3CCc4ccccc4C3)cc2)o1	Pf growth 48h 13µM (no result: Pf growth 96h)
CC1=NN(C(=O)COc2ccccc2)C(O)(c2ccccc2)C1 (stereo unspecified)	none
COc1cc(C=O)ccc1OCC(=O)N1CCCC1	Pf growth 96h 9.3µM
COc1ccccc1NC(=O)NC1CCCCCCC1	Pf growth 96h 11.7µM
Cc1ccccc1Cn1c2ccccc2c2cnn(CC(=O)NCCc3ccccc3)c(=O)c21	none (no result: Pf growth 96h, Pf growth 48h, SARS PLP yeast)
COc1ccc(CC(=O)O/N=C(\N)c2ccccn2)cc1OC	none
CC(=O)N1CCc2cc(Br)cc(S(=O)(=O)CCC(=O)Nc3ccc(C)cc3Cl)c21	none (no result: Pf growth 96h, Pf growth 48h, SARS PLP yeast)
CC(=O)c1ccc(NC(=O)Cn2cc(S(=O)(=O)Cc3cccc(Cl)c3)c3ccccc32)cc1	none (no result: Pf growth 96h, Pf growth 48h, SARS PLP yeast)
COCCN1CC(O)=C(c2nc3ccccc3c(=O)[nH]2)C1=N	Pf growth 48h inconclusive
O=C(Nc1ccccc1N(C(=O)c1ccco1)S(=O)(=O)c1cccs1)c1ccco1	Pf growth 96h inconclusive, Sm TGR block 45µM (no result: Pf growth 48h)
Cc1cc(/C=C2\C(=O)NC(=O)N(c3ccc(Cl)cc3)C2=O)c(C)n1C	none (no result: Sm TGR block)
CC(=O)[C@H]1[C@@H]2C(=O)N(c3cccc(Cl)c3)C(=O)[C@@H]2[C@H]2c3ccccc3C=CN21	Sm TGR block 16µM, Pf growth 48h inconclusive
Cc1ccc(CC2SC(=Nc3ccccc3)N(c3ccccc3)C2=O)cc1 (stereo unspecified)	Pf growth 48h 10.4µM
CCC(C)(C)NC(=O)CN(C(=O)CCC(=O)Nc1nccs1)c1ccccc1C	Pf growth 96h 10.4µM
COc1ccccc1CNC(=O)c1ccc(-c2ccccc2)cc1	Pf growth 96h inconclusive
Cc1ccc(-n2c(SCC(=O)N3CCN(c4ccccn4)CC3)nnc2N2CCCC2)cc1	Pf growth 96h 8.28µM, Pf growth 48h 9.28µM
CC(C)Oc1ccc(S(=O)(=O)N2CCOCC2)cc1NC(=O)C1=COCCO1	Pf growth 96h 12µM, Pf growth 48h inconclusive
Cc1cc(C)cc(NC(=O)Cn2c(C)cc(C)c(C#N)c2=O)c1	none (no result: Pf growth 96h, Pf growth 48h, SARS PLP yeast)
Cc1ccc(C(C[N+](=O)[O-])Sc2ccc(N)cc2)cc1 (stereo unspecified)	Pf growth 96h 12µM, Pf growth 48h inconclusive
CC(C)CNC(=O)/C=C/C=C/CCCC/C=C/c1ccc2c(c1)OCO2	Pf growth 96h inconclusive, Pf growth 48h inconclusive
CCCCn1nc(CC(=O)O)c2ccccc2c1=O	Pf growth 96h 10µM
O=C(O)c1sc2cc(C(F)(F)F)cnc2c1-c1cccs1	Pf growth 96h inconclusive
COCc1c(C(=O)N2CCN(CCOc3ccccc3)CC2)oc2ccccc12	none
COc1ccc(-c2nc(CS(=O)CC(=O)NC3CCCc4ccccc43)c(C)o2)cc1OC (stereo unspecified)	Pf growth 96h inconclusive, Sm TGR block 20µM (no result: Pf growth 48h)
O=C(NCc1ccco1)C1CCN(C(=O)c2cc3sccc3n2Cc2ccc(F)cc2)CC1	Pf growth 48h 1.85µM
O=c1[nH]c(SCc2c(F)cccc2Cl)nc2c1CCCC2	none (no result: Pf growth 96h, Pf growth 48h, SARS PLP yeast)
COCCn1c(-c2cccs2)csc1=Nc1cccnc1	Pf growth 96h inconclusive
